Compound activity deposited in PubChem BioAssay by Paczesny and Yang Labs, IUPUI and University of Michigan.
ST2 inh: blocks human ST2 binding to IL-33 | inhibition, % for hits at 17 µM | 2.3% of 78,000 active | AID 1259354 | AlphaLISA ST2-Fc/biotin-IL-33 interaction, 1 h; in the data active = inhibition above about 30%
Target sequence (Q01638 whole entry, looked up): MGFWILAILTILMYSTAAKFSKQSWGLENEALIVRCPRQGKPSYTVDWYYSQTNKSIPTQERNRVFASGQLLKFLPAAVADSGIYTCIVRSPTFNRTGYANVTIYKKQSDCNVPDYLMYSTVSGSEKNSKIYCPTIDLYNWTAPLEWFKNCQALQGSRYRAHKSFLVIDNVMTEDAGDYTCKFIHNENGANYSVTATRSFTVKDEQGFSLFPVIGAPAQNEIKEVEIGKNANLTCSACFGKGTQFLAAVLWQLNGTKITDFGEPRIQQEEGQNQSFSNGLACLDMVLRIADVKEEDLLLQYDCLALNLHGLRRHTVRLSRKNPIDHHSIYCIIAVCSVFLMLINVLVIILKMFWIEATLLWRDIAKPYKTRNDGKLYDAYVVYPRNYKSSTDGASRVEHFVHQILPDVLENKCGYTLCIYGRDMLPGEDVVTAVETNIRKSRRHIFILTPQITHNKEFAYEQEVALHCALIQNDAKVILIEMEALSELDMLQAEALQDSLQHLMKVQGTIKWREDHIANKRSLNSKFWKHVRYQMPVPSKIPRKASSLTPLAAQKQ
* marks the source's active call; other numbers are inactive results; i = inactive. The entries come from a sample that favours hits as a whole.

SMILES	ST2 inh
O=C(Nc1ccc2n(c1=O)C[C@H]1C[C@@H]2CN(C(=O)c2ccccc2)C1)C1CCCCC1	i
Cc1cc(C=O)c(C)n1C1CCCCC1	30.0%*
COc1ccc(CN2CCN(CCO)CC2)cc1C	i
COCCNC(=S)NC[C@H]1C[C@@H]2CCN1C[C@@H]2CN1CCSCC1	i
O=C(NC1CCCCC1)N1C[C@@H]2C[C@H](C1)c1ccc(-c3cc4ccccc4s3)c(=O)n1C2	i
COCCC(=O)N1C[C@@H]2C[C@H](C1)c1ccc(NC(=O)Nc3cccc(F)c3)c(=O)n1C2	i
Cc1c(C(c2ccccc2)c2c(O)c3ccccc3oc2=O)c(=O)n(-c2ccccc2)n1C (stereo not drawn)	i
Clc1ccc(CN2CCN(c3ccccc3)CC2)c(Cl)c1	91.0%*
C=C[C@H]1CN2CC[C@H]1C[C@@H]2CNC(=S)Nc1cc(OC)cc(OC)c1	i
COc1ccc2n[nH]c(CN3CC[C@H](CO)[C@H](O)C3)c2c1	i
O=c1cc(-c2ccccc2)oc2c1ccc1occc12	i
Cc1c(C(=O)N2CCC3(CC2)OCCO3)oc2ccc(S(=O)(=O)N3CCCCCC3)cc12	i
COc1ccc(-n2nnnc2C2(N3CCOCC3)CCCCC2)cc1	i
COCC(=O)NC[C@H]1C[C@@H]2CCN1C[C@@H]2CN1CCN(c2ccccc2OC)CC1	i
CN1CCN(C[C@H]2CN3CC[C@H]2C[C@@H]3CNC(=O)c2ccc(C(F)(F)F)cc2)CC1	i
O=C(NC[C@H]1C[C@@H]2CCN1C[C@@H]2CN1CCc2ccccc2C1)c1ccc(C(F)(F)F)cc1	i
CN1CCC(N2C[C@@H]3C[C@H](C2)c2ccc(-c4cc5ccccc5s4)c(=O)n2C3)CC1	i
Cc1ccccc1N1CCN(Cc2ccc(Br)cc2)CC1	i
O=[N+]([O-])c1cccc(CN2CCN(c3ccc(Cl)cc3)CC2)c1	47.0%*
CC1CN(c2ccccc2[N+](=O)[O-])CC(C)N1 (stereo not drawn)	i
Fc1ccc(N2CCN(Cc3ccc(F)c(Br)c3)CC2)cc1	i
CCN(CC)C(=O)c1ccc2c(c1)C1C=CCC1C(C(=O)O)N2 (stereo not drawn)	60.0%*
CC[C@H]1CN2CC[C@H]1C[C@@H]2CNC(=S)NC1CCCCC1	i
c1cn(CCc2cnc[nH]2)c(C2CCOC2)n1 (stereo not drawn)	i
Cc1ccccc1N1CCN(Cc2ccc(Cl)cc2)CC1	i
SMILES	ST2 inh
COc1ccc(CN2CCN(c3ccc(OC)cc3)CC2)cc1	32.0%*
Cn1cc(C=C2C(=O)NC(=O)NC2=O)c2ccccc21	35.0%*
COc1ccc(CCNC2CCC(C)C2)cc1 (stereo not drawn)	50.0%*
Cn1nc(-c2ccccc2)cc1[C@H]1CN2CC[C@H]1C[C@@H]2CNC(=S)Nc1ccccc1	i
CCOC(=O)c1c(C)n(C2CCCCC2)c2ccc(O)cc12	i
O=C(c1cccs1)N1C[C@@H]2C[C@H](C1)c1ccc(-c3cccc(C(F)(F)F)c3)c(=O)n1C2	i
COc1ccc(CN2CCN(c3ccccc3)CC2)c(OC)c1	i
COc1ccc2c(CCN)c[nH]c2c1	i
CCN1C(=O)NC(=O)/C(=C\c2cn(CC(=O)N3CCCC3)c3ccccc23)C1=O	i
COc1ccc(CN2CCN(c3ccc(F)cc3)CC2)c(OC)c1	i
O=C(c1cnccn1)N1C[C@@H](c2cc(F)cc(F)c2)[C@@H]2[C@H]1C1CCN2CC1	i
O=c1c2ccccc2nc(/C=C/c2cc(Br)ccc2O)n1-c1cccc(O)c1	i
COc1ccc(N2CCN(Cc3ccc(Cl)cc3Cl)CC2)cc1	36.0%*
O=[N+]([O-])c1ccc(CN2CCN(c3ccc(Cl)cc3)CC2)cc1	i
Cc1ccc(CN2CCN(c3ccc(Cl)cc3)CC2)cc1	i
CCOc1ccccc1N1CCN(Cc2cccnc2)CC1	i
CCN1CCN(Cc2ccc(N(C)C)cc2)CC1	32.0%*
CCN1CCN(Cc2ccc(Cl)cc2)CC1	i
CC(=O)c1ccc(N2CCN(Cc3ccc(C)cc3)CC2)cc1	i
CSc1ccc(C(=O)C2CCCN(Cc3nc(C(C)C)cs3)C2)cc1 (stereo not drawn)	i
COc1ccc(OC)c(CN2CCN(C)CC2)c1	i
CCC1(C)CC(CCNCc2ccccc2)(c2ccc(OC)cc2)CCO1 (stereo not drawn)	i
O=c1c(-c2ccc(Cl)cc2)ccc2n1C[C@@H]1CNC[C@H]2C1	i
O=C(c1cccs1)N1C[C@@H]2C[C@H](C1)c1c(/C=C/c3ccc(Cl)cc3)ccc(=O)n1C2	i
Cn1nc(-c2cccs2)cc1[C@H]1CN2CC[C@H]1C[C@@H]2CNC(=S)Nc1cccc(C#N)c1	i
SMILES	ST2 inh
CCOC(=O)c1c(C)n(C(C)C)c2ccc(OC)cc12	i
COc1cc(/C=C/[N+](=O)[O-])c(OC)cc1C	42.0%*
CSc1cccc(CNC(=O)c2cn(C3CCCCC3)nn2)c1	i
COc1ccc(N2CCN(Cc3cccc(Br)c3)CC2)cc1	44.0%*
Cc1nc(-c2ccc(N(C)C)cc2)cc([C@H]2CN3CC[C@H]2C[C@@H]3CNC(=S)Nc2ccc(F)cc2)n1	i
Nc1cc2nc3ccccc3nc2cc1O	56.0%*
N#Cc1cccc(-c2ccc3n(c2=O)C[C@H]2C[C@@H]3CN(C(=O)c3cccs3)C2)c1	i
COCCC(=O)N1C[C@@H]2C[C@H](C1)c1c(-c3ccc(OC(F)(F)F)cc3)ccc(=O)n1C2	i
CSc1ccc(-c2ccc3n(c2=O)C[C@@H]2CNC[C@H]3C2)cc1	i
C#C[C@H]1CN2CC[C@H]1C[C@@H]2CNC(=S)NC1CC1	i
COc1cc(Cl)cc(CN2CCN(CC3CC3)CC2)c1OC	i
Nc1c2c(nc3ccccc13)CCCCC2	i
Cc1ccc(S(=O)(=O)NC[C@H]2C[C@@H]3CCN2C[C@@H]3CN2C[C@@H]3C[C@H](C2)c2cccc(=O)n2C3)cc1	i
OC1CCNC2CCCCC12 (stereo not drawn)	i
CSc1ccc(-c2ccc(=O)n3c2[C@@H]2C[C@@H](CN(C(=O)C4CCCCC4)C2)C3)cc1	i
O=C(O)c1[nH]c2ccc(Cl)cc2c1CC(=O)N1CCN(C2CCCCC2)CC1	i
CCN(C)c1ccnc(N2CCC3(CC2)CN(C)CCN3C)n1	i
O=[N+]([O-])c1ccc(N2CCN(Cc3ccc(F)c(Br)c3)CC2)cc1	31.0%*
O=C(COc1ccccc1)Nc1ccc2n(c1=O)C[C@H]1C[C@@H]2CN(C(=O)C(=O)O)C1	i
CN(C)c1ccc(CN2CCN(c3ccc(F)cc3)CC2)cc1	38.0%*
CCCCOc1ccc(C2C(C#N)=C(N)Oc3c2c(=O)oc2ccccc32)cc1OC (stereo not drawn)	i
COc1ccccc1N1CCN(Cc2ccc(F)cc2)CC1	i
CCN(CC)C(=O)c1ccc2c(c1)N(CC(=O)O)C(=O)C1CCCCN21 (stereo not drawn)	i
S=C(NC[C@H]1C[C@@H]2CCN1C[C@@H]2CN1CCN(c2ccccn2)CC1)Nc1ccccc1	i
CCN1CCN(Cc2ccc(OC)c(OC)c2)CC1	i
SMILES	ST2 inh
COc1ccc([C@@H]2CN(C(=O)C3CCC(O)CC3)[C@@H]3C4CCN(CC4)[C@@H]32)cc1 (stereo partly drawn)	i
O=C(NC[C@H]1C[C@@H]2CCN1C[C@@H]2CN1CCN(c2ccccn2)CC1)c1ccccc1	i
O=[N+]([O-])c1ccc(N2CCN(Cc3ccc(Cl)cc3)CC2)cc1	i
CN(Cc1ccccc1)Cc1cn(C[C@H]2CC3CCN2C[C@@H]3C(=O)Nc2nccs2)nn1 (stereo partly drawn)	i
COc1ccc2c(c1)c(CCN)c(C)n2Cc1ccccc1	38.0%*
CC(C)(C)c1ccc(OCCNc2ccc([N+](=O)[O-])c3cccnc23)cc1	55.0%*
CCn1cc(CNC(C)Cc2ccc(C)cc2)cn1 (stereo not drawn)	i
